Experimental data reported in the supplement of paper PMC3545927.
Some of the results follow. The true hit rate is not given.

B1: HC213 (peptide)
chain: CAPSWGPTDPAGNASASA
B2: FS-315 (peptide)
chain: CAWGNRFKKLAGNASASA
B3: FS-317 (peptide)
chain: CAWGSRFKKLAGNASASA
B4: FS-209 (peptide)
chain: CAWGPRFKRLAGNASASA
B5: FS-269 (peptide)
chain: CALGPRFKRLAGNASASA
B6: HC858 (peptide)
chain: CAHSKKKCDEAGNASASA
B7: HC2499 (peptide)
chain: CASPPCSAHLAGNASASA
B8: HC1989 (peptide)
chain: CAYVCCSMSYAGNASASA
B9: HC2037 (peptide)
chain: CAVVSCSMSYAGNASASA
B10: FS-1002 (peptide)
chain: CAGPKDQKRSAGNASASA
B11: HC2319 (peptide)
chain: CAPVPCHRPSAGNASASA
B12: FS-557 (peptide)
chain: CAPVPRQRRPAGNASASA
B13: FS-620 (peptide)
chain: CAPVFRQKRSAGNASASA
B14: FS-1213 (peptide)
chain: CAIHRRTPRSAGNASASA
B15: FS-1387 (peptide)
chain: CAPVPRQKRSAGNASASA
B16: FS-561 (peptide)
chain: CARVYRQKRSAGNASASA
B17: HC1925 (peptide)
chain: CATTPCSGSLAGNASASA
B18: HC20 (peptide)
chain: CAMEEPSQHLAGNASASA
B19: FS-540 (peptide)
chain: CAIHHRQKRSAGNASASA
B20: FS-762 (peptide)
chain: CAELQRQKRSAGNASASA
B21: HC613 (peptide)
chain: CASLLKVPYFAGNASASA
B22: HC1610 (peptide)
chain: CAPGEINRVAAGNASASA
B23: FS-1987 (peptide)
chain: CAPARRSVLAAGNASASA
B24: FS-837 (peptide)
chain: CAPARRNRRAAGNASASA
B25: FS-147 (peptide)
chain: CAVASRNRRAAGNASASA
B26: HC494 (peptide)
chain: CALTTTQWQVAGNASASA
B27: HC1593 (peptide)
chain: CACEIYGACYAGNASASA
B28: FS-436 (peptide)
chain: CAGSPRPRRRAGNASASA
B29: FS-1648 (peptide)
chain: CAPISRPRRRAGNASASA
B30: HC739 (peptide)
chain: CAPISYLKGSAGNASASA
B31: FS-815 (peptide)
chain: CALAARPRRRAGNASASA
B32: HC2189 (peptide)
chain: CAEVYTSTWVAGNASASA
B33: HC2457 (peptide)
chain: CAESEVPCHRAGNASASA
B34: HC1685 (peptide)
chain: CAMLECSQHLAGNASASA
B35: HC1102 (peptide)
chain: CALPAILSPGAGNASASA
B36: HC58 (peptide)
chain: CATTPNSGSWAGNASASA
B37: FS-1280 (peptide)
chain: CASHLRVKRGAGNASASA
B38: FS-364 (peptide)
chain: CAMDARHKRGAGNASASA
B39: FS-1354 (peptide)
chain: CAKYGRVKRGAGNASASA
B40: FS-1335 (peptide)
chain: CAHFQRVKRGAGNASASA
B41: FS-89 (peptide)
chain: CASADLVVRGAGNASASA
B42: FS-691 (peptide)
chain: CAMLRRTKRGAGNASASA
B43: HC1888 (peptide)
chain: CATTPCSWSWAGNASASA
B44: HC716 (peptide)
chain: CAWPAPQGSRAGNASASA

Target: furin, P09958
Test: furin cleavage Z-score vs untreated control; higher = more cleavage, active = 3.5 or more, inactive = 1 or less, 8 variable residues between constant flanks
How it was run: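 Cleavage by purified furin was measured on 8-mer peptides fused to a cDNA oligonucleotide and held on magnetic beads by their N-terminus. Reactions (0.01 ml, 1:10 enzyme:substrate) ran 7.5, 15 or 30 min in 50 mM HEPES pH 7.5 with CaCl2 and NaCl. Released DNA was adapter-tagged by PCR and sequenced, with read counts giving abundance. Log counts versus furin-free reactions were lowess-adjusted and scaled by median absolute deviation to give the cleavage Z-score.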

Chain of furin, P09958 (P09958 whole entry): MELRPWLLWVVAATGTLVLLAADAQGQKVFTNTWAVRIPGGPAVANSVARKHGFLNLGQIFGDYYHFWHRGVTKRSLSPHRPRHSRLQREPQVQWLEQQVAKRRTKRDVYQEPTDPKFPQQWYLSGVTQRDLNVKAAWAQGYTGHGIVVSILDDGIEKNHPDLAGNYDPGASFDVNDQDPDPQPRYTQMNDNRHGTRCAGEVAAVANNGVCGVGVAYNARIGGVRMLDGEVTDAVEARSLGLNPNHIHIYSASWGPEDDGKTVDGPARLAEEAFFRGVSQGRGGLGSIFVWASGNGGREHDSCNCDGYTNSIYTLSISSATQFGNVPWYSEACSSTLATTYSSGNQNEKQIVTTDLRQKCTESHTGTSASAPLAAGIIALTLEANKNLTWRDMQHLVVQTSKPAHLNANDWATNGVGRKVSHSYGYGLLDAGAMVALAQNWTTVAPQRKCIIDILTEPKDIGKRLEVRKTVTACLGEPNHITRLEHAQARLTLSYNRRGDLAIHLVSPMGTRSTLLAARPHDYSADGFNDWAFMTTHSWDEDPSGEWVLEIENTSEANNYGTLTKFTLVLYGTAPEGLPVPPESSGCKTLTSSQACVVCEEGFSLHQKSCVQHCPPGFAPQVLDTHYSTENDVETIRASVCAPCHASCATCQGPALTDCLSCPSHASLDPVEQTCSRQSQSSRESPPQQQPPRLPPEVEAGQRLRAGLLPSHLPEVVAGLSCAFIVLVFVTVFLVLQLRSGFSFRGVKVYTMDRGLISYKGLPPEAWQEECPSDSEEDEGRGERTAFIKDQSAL

Sequence | furin cleavage Z-score (7.5 min) | furin cleavage Z-score (15 min) | furin cleavage Z-score (30 min)
B1 | -0.72 (inactive) | -1.18 (inactive) | 1.35
B2 | -1.19 (inactive) | 0.33 (inactive) | -1.11 (inactive)
B3 | 0.17 (inactive) | -0.284 (inactive) | 0.58 (inactive)
B4 | 6.86 (active) | 8.43 (active) | 8.5 (active)
B5 | 9.05 (active) | 10.1 (active) | 9.85 (active)
B6 | 0.938 (inactive) | -0.00521 (inactive) | -0.176 (inactive)
B7 | 1.04 | -0.446 (inactive) | 0.95 (inactive)
B8 | 0.374 (inactive) | -0.0389 (inactive) | 0.11 (inactive)
B9 | 0.59 (inactive) | -1.65 (inactive) | 0.705 (inactive)
B10 | 0.96 (inactive) | 0.905 (inactive) | 0.353 (inactive)
B11 | 0.318 (inactive) | 1.19 | 0.255 (inactive)
B12 | 1.31 | 0.43 (inactive) | -0.0302 (inactive)
B13 | 14.1 (active) | 12.3 (active) | 9.55 (active)
B14 | 10.3 (active) | 8.47 (active) | 7.15 (active)
B15 | 10.9 (active) | 10.8 (active) | 8.52 (active)
B16 | 12.1 (active) | 12.4 (active) | 9.77 (active)
B17 | -0.297 (inactive) | -1.38 (inactive) | -1.27 (inactive)
B18 | -0.193 (inactive) | 1.35 | 1.68
B19 | 12 (active) | 10.4 (active) | 9.65 (active)
B20 | 10.3 (active) | 11.5 (active) | 9.23 (active)
B21 | -0.873 (inactive) | 0.367 (inactive) | -0.906 (inactive)
B22 | 0.342 (inactive) | 1.78 | 0.355 (inactive)

Sequence | furin cleavage Z-score (7.5 min) | furin cleavage Z-score (15 min) | furin cleavage Z-score (30 min)
B23 | -0.364 (inactive) | -0.766 (inactive) | -0.871 (inactive)
B24 | 8.23 (active) | 9.65 (active) | 8.04 (active)
B25 | 13.1 (active) | 12.8 (active) | 9.83 (active)
B26 | 0.00411 (inactive) | -0.467 (inactive) | 0.941 (inactive)
B27 | -1.5 (inactive) | -1.53 (inactive) | -2.18 (inactive)
B28 | 7.08 (active) | 9.3 (active) | 7.64 (active)
B29 | 7.6 (active) | 8.41 (active) | 6.07 (active)
B30 | 0.299 (inactive) | -0.469 (inactive) | -0.42 (inactive)
B31 | 4.52 (active) | 6.47 (active) | 5.7 (active)
B32 | 0.0489 (inactive) | -1.01 (inactive) | -0.826 (inactive)
B33 | -0.0892 (inactive) | 0.0197 (inactive) | 0.878 (inactive)
B34 | -0.00687 (inactive) | -0.291 (inactive) | -0.319 (inactive)
B35 | -0.355 (inactive) | -0.501 (inactive) | -0.653 (inactive)
B36 | -0.658 (inactive) | -1.14 (inactive) | -1.83 (inactive)
B37 | 7.98 (active) | 7.64 (active) | 6.42 (active)
B38 | 6.41 (active) | 8.49 (active) | 7.7 (active)
B39 | 0.448 (inactive) | 0.71 (inactive) | 0.194 (inactive)
B40 | 7.42 (active) | 6.93 (active) | 6.76 (active)
B41 | 0.299 (inactive) | -0.542 (inactive) | -0.0754 (inactive)
B42 | -0.133 (inactive) | -0.069 (inactive) | 0.376 (inactive)
B43 | -2.26 (inactive) | -1.57 (inactive) | 0.135 (inactive)
B44 | 1.18 | -0.57 (inactive) | 0.187 (inactive)
